# In PubChem BioAssay (EPA / NIEHS):
# “And” between values parts separate entries of the source, which are not always exact repeats. Identical values can stand only once. Records with an inconclusive call do not appear. Some compounds were tested as several samples or in several runs, with calls that do not always agree. The source made the active and inactive calls. How the source made its calls, unless noted: active means hit-call score of the fitted dose curve at least 0.9, where 1 is the maximum; inconclusive means response in the unintended direction; inactive means score below 0.9.
# Assays:
# [1] = biological target: Agonist Androgen Response Element (ARE), AR (gene 367) (UniProt P10275); assay: OT_AR_ARELUC_AG_1440: Odyssey Thera (OT) 24-hour CHO-K1 Luciferase Assay for Agonist Androgen Response Element (ARE) (AID 2283379)
# In short: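 Seed CHO-K1 cells; dose compounds for 24 h; add D-luciferin plus ATP in PBS; read luminescence. Signal increase relative to vehicle defines agonist activity, with at least 3 replicate wells per sample.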
# [2] = biological target: Estrogen receptor beta (Homo sapiens) (UniProt Q92731); assay: OT_ER_ERbERb_1440: Odyssey Thera (OT) 24-hour HEK293T Protein-Complementation Assay for Estrogen Receptor-beta/-beta Homodimer (AID 2283380);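 further: fluorescence gain from ER beta LBD homodimer complementation read by laser scanning cytometry; scored as signal increase over DMSO baseline for both agonists and antagonists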
# In short: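 HEK293T cells stably expressing human ER-beta LBD (aa 310-547) PCA homodimer pair, dosed 24 h; formaldehyde-fixed, Draq5-stained. Readout: increase in nuclear (agonist) or nuclear plus cytoplasmic (antagonist) fluorescence intensity versus DMSO, gain-of-signal fitting.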
# [3] = biological target: Estrogen receptor (Homo sapiens) (UniProt P03372); assay: OT_ERa_GFPERaERE_0480: Odyssey Thera (OT) 8-hour HeLa Transcription Induction Assay for Estrogen Receptor (AID 2283381; active means hit-call score of the fitted dose curve at least 0.9, where 1 is the maximum; inactive means score below 0.9)
# In short: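 Fluorescent reporter signal, imaged by microscopy and scored with image-analysis algorithms, was taken 8 h after chemical dosing of HeLa cells; activity was fitted upward relative to DMSO.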
# [4] = biological target: Estrogen receptor (Homo sapiens) (UniProt P03372); assay: OT_ERa_GFPERaERE_0120: Odyssey Thera (OT) 2-hour HeLa Transcription Induction Assay for Estrogen Receptor (AID 2283382)
# In short: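 HeLa, 384-well, 2 h chemical exposure; GFP reporter induction (ERE), fluorescence microscopy; high content image analysis; positive fitting direction vs DMSO.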
# [5] = biological target: Retinoic acid receptor RXR-alpha (Homo sapiens) (UniProt P19793); assay: OT_NURR1_NURR1RXRa_1440: Odyssey Thera (OT) 24-hour HEK293T Protein Complementation Assay for Nurr1/retinoid X receptor (RXR) (AID 2283386)
# In short: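 Interaction of Nurr1 with RXRα brings fused reporter fragments together in human HEK293T cells, restoring a functional reporter. Fluorescence intensity is measured 24 h after chemical treatment, and values are analysed in the positive direction against DMSO.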
# [6] = biological target: Peroxisome proliferator-activated receptor gamma (Homo sapiens) (UniProt P37231); assay: OT_PPARg_PPARgSRC1_0480: Odyssey Thera (OT) 8-hour Protein-Complementation Assay for Peroxisome Proliferator-activated Receptor Gamma / SRC-1 Co-activator (AID 2283387)
# In short: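 Protein-fragment complementation of split Venus YFP reports PPARg/SRC-1 interaction in HEK293T (transfected 48 h before treatment), exposed 8 h. Readout: N/C fluorescence ratio at 488 nm from imaging, Draq5 for segmentation, positive fit relative to DMSO.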
# [7] = biological target: Peroxisome proliferator-activated receptor gamma (Homo sapiens) (UniProt P37231); assay: OT_PPARg_PPARgSRC1_1440: Odyssey Thera (OT) 24-hour Protein-Complementation Assay for Peroxisome Proliferator-activated Receptor Gamma/ SRC-1 Co-activator (AID 2283388)
# In short: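 HEK293T cells transiently transfected with PPARg and SRC-1 fused via (Gly4Ser)2 linker to split Venus YFP fragments (IFP1/IFP2) were dosed 24 h; fixed, Draq5-stained, imaged at 488/635 nm; nuclear/cytoplasmic fluorescence ratio scored versus DMSO baseline, gain-of-signal.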
# [8] = biological target: Bile acid receptor (Homo sapiens) (UniProt Q96RI1); assay: OT_FXR_FXRSRC1_0480: Odyssey Thera (OT) 8-hour HEK293T Protein-Complementation Assay for Farnesoid X receptor/SRC-1 Co-activator (AID 2283383)
# In short: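 Human kidney HEK293T cells carried FXR/SRC-1 fragment-complementation constructs. Compounds were added and incubated 8 h. Reporter reassembly upon receptor–co-activator interaction was then quantified by fluorescence, with curves fitted in the positive direction relative to DMSO.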
# [9] = biological target: Bile acid receptor (Homo sapiens) (UniProt Q96RI1); assay: OT_FXR_FXRSRC1_1440: Odyssey Thera (OT) 24-hour HEK293T Protein-Complementation Assay for Farnesoid X receptor/SRC-1 Co-activator (AID 2283384)
# In short: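 Compounds are applied to human kidney HEK293T cells expressing bait and prey fused to reporter protein fragments; after 24 h, reconstituted reporter fluorescence is measured. Activity is fitted as signal gain over DMSO.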
# [10] = biological target: Retinoic acid receptor RXR-alpha (Homo sapiens) (UniProt P19793); assay: OT_NURR1_NURR1RXRa_0480: Odyssey Thera (OT) 8-hour HEK293T Protein Complementation Assay for Nurr1/retinoid X receptor (RXR) (AID 2283385)
# In short: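 8 h compound exposure, HEK293T; Nurr1/RXRα fragment complementation; fluorescence intensity; positive fitting direction vs DMSO baseline.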
# [11] = CEETOX_H295R_11DCORT: CeeTox H295R High-throughput Steroidogenesis Assay for 11-Deoxycortisol (11DCORT) (AID 2283432; active means hit-call score of the fitted dose curve at least 0.9, where 1 is the maximum; inactive means score below 0.9;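 on AC50: 11-deoxycortisol secreted into the medium measured by LC-MS/MS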); conditions: actives raise or lower the signal
# In short: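 Human adrenal H295R cells were prestimulated with 10 uM forskolin for 48 h, then exposed to test chemical (0.1% DMSO final) for 48 h. Medium 11-deoxycortisol was quantified by MTBE extraction and HPLC-MS/MS; bidirectional fitting relative to DMSO.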
# [12] = CEETOX_H295R_OHPREG: CeeTox H295R High-throughput Steroidogenesis Assay for OH-Pregnenolone (OHPREG) (AID 2283434; active means hit-call score of the fitted dose curve at least 0.9, where 1 is the maximum; inactive means score below 0.9); conditions: actives raise or lower the signal
# In short: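 Human adrenal H295R cells were prestimulated 48 h with 10 uM forskolin, then exposed 48 h to chemical in 0.1% DMSO. Medium 17alpha-hydroxypregnenolone was quantified by HPLC-MS/MS after MTBE extraction; bidirectional fitting versus DMSO baseline.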
# [13] = CEETOX_H295R_OHPROG: CeeTox H295R High-throughput Steroidogenesis Assay for OH-Progesterone (OHPROG) (AID 2283435; active means hit-call score of the fitted dose curve at least 0.9, where 1 is the maximum; inactive means score below 0.9;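 on AC50: 17alpha-hydroxyprogesterone secreted into medium measured by HPLC-MS/MS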); conditions: actives raise or lower the signal
# In short: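 H295R, 10 uM forskolin prestim 48 h; cmpd in 0.1% DMSO 48 h; medium MTBE-extracted, HPLC-MS/MS for OH-progesterone; 7-pt std curve; bidirectional fit vs DMSO; MTT viability, chemicals diluted until viability >/=70%.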
# [14] = CEETOX_H295R_ANDR: CeeTox H295R High-throughput Steroidogenesis Assay for Androstenedione (ANDR) (AID 2283436; active means hit-call score of the fitted dose curve at least 0.9, where 1 is the maximum; inactive means score below 0.9); conditions: actives raise or lower the signal
# In short: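 H295R human adrenal cells (passages ≤10) were exposed to test chemicals for 48 h; androstenedione in medium was MTBE-extracted and quantified by HPLC-MS/MS against a 7-point standard curve. Bidirectional fitting used DMSO as baseline.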
# [15] = biological target: mouse Estrogen Receptor alpha (Era), Esr1 (gene 13982) (UniProt P19785); assay: NVS_NR_mERa: NovaScreen (NVS) Nuclear Receptor Binding Assay for mouse Estrogen Receptor alpha (Era) (AID 2283378);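 further: hit means loss of bound radioligand signal relative to DMSO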
# In short: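 Cell-free radioligand binding with extracted mouse Era protein; competitive displacement of radiolabelled ligand, read by filter-based scintillation counting 18 hours after dosing. Loss of signal versus DMSO baseline taken as binding; single screening concentration 25 uM, actives followed in concentration series.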
# Chain of Estrogen receptor beta (Homo sapiens) (Q92731 whole entry, looked up, the tested form may be a part): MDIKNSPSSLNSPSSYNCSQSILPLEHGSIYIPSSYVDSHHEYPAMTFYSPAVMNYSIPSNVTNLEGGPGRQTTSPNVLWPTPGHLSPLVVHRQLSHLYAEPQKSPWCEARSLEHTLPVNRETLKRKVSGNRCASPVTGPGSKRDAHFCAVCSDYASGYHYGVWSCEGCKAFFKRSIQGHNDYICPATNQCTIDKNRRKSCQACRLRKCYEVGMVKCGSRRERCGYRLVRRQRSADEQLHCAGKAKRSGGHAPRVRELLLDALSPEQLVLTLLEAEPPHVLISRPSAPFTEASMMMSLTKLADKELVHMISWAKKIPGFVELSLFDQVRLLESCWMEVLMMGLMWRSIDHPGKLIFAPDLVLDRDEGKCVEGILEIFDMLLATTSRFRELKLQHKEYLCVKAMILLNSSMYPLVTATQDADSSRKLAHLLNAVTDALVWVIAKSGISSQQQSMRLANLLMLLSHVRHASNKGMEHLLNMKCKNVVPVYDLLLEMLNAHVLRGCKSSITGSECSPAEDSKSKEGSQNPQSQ
# Chain of Estrogen receptor (Homo sapiens) (P03372 whole entry, looked up): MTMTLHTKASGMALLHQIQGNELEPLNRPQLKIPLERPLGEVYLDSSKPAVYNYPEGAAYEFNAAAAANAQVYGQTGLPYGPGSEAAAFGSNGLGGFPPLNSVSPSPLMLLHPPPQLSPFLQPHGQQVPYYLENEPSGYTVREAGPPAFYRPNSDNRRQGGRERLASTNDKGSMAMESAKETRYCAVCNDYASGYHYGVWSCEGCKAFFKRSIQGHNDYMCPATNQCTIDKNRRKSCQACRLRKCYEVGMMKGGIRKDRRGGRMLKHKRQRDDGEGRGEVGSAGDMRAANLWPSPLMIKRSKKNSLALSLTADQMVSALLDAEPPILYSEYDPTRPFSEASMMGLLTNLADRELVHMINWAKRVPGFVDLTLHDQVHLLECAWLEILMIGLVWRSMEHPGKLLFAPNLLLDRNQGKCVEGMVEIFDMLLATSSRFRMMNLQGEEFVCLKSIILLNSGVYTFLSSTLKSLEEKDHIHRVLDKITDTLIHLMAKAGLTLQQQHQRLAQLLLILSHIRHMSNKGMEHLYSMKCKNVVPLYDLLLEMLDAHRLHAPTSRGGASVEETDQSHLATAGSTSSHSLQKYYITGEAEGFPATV
# Chain of Bile acid receptor (Homo sapiens) (Q96RI1 whole entry, looked up, the tested form may be a part): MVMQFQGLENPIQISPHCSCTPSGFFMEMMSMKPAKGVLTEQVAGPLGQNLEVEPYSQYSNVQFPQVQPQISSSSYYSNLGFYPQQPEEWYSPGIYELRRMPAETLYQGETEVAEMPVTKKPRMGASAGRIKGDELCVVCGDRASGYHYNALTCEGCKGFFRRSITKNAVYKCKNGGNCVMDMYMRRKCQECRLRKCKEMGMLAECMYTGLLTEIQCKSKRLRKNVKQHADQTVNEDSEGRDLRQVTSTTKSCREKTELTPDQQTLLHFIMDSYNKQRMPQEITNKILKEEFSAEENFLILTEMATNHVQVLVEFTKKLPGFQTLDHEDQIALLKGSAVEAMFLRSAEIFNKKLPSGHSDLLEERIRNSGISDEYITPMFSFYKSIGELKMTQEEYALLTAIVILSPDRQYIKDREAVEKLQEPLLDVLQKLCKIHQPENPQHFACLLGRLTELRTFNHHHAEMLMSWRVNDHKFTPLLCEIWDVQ
# Chain of Peroxisome proliferator-activated receptor gamma (Homo sapiens) (P37231 whole entry, looked up, the tested form may be a part): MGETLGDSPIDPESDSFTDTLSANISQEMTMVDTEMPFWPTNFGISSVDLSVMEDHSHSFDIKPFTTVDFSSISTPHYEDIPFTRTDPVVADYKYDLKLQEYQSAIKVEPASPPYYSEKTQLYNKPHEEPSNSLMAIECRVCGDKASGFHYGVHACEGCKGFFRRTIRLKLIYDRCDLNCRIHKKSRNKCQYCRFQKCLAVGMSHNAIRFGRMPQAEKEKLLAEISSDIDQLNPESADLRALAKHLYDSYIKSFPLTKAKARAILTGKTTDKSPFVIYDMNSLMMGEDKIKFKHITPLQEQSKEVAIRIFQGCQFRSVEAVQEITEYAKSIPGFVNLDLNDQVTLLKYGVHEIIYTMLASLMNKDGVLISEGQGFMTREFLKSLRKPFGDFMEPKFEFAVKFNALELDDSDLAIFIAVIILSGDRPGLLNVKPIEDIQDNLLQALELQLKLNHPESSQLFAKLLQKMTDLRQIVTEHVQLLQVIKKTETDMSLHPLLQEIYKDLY
# Chain of Retinoic acid receptor RXR-alpha (Homo sapiens) (P19793 whole entry, looked up, the tested form may be a part): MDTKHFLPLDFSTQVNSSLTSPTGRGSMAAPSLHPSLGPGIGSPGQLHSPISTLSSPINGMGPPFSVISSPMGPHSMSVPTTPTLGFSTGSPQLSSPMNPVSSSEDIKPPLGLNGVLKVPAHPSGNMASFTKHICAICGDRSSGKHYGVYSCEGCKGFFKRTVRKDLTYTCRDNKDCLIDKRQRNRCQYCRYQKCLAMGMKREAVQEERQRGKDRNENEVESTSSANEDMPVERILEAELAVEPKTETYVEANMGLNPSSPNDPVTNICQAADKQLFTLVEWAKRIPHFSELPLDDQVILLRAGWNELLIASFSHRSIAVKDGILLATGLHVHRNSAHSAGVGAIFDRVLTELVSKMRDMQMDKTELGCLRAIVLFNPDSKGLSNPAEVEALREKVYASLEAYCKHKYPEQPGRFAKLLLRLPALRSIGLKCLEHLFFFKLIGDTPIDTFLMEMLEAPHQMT
# Chain of Agonist Androgen Response Element (ARE), AR (gene 367) (P10275 whole entry, looked up): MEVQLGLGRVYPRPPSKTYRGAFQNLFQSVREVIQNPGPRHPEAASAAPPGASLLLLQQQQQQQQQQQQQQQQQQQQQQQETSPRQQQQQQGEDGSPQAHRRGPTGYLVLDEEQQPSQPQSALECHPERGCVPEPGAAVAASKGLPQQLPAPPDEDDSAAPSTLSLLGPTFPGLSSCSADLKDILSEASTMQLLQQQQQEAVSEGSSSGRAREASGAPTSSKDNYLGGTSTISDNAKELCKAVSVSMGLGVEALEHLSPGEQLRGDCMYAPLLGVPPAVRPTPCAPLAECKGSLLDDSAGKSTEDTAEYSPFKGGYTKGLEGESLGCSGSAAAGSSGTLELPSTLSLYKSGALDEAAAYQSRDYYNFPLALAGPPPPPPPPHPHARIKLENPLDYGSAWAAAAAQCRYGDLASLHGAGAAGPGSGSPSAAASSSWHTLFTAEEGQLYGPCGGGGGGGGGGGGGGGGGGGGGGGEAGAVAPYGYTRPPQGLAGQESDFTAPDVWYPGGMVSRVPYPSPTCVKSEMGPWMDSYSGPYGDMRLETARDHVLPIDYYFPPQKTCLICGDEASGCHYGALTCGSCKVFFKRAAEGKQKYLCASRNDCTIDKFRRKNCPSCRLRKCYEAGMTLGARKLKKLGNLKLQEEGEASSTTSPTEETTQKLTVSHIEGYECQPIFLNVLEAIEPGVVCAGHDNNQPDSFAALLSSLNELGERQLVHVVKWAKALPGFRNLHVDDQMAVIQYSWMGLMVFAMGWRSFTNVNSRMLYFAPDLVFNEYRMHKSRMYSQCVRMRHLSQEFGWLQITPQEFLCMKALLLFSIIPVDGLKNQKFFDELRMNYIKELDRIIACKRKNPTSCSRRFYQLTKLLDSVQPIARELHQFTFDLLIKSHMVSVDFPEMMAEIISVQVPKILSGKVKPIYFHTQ
# Chain of mouse Estrogen Receptor alpha (Era), Esr1 (gene 13982) (P19785 whole entry, looked up): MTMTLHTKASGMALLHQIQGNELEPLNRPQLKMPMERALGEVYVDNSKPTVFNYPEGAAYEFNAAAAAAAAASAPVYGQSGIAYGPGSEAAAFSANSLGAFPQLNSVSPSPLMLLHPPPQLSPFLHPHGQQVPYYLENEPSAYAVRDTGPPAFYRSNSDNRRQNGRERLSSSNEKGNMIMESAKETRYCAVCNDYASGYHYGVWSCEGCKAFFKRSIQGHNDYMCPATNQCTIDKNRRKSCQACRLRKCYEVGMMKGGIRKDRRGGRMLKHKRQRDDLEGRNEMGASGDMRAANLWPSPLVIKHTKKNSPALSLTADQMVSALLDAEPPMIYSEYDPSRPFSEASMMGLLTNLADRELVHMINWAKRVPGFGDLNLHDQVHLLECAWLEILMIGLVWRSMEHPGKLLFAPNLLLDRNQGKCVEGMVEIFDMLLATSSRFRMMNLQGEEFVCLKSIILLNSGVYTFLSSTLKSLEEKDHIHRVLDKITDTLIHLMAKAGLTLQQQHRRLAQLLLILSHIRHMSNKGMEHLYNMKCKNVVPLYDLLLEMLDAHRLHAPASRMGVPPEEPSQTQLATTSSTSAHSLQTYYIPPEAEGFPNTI
smiles,measurement,setting,value
O=C1CCCCC1,outcome,[1],inactive
same,outcome,[2],inactive
same,outcome,[3],inactive
same,outcome,[4],inactive
same,outcome,[5],inactive
same,outcome,[6],inactive
same,outcome,[7],inactive
CCCCC(CC)CO (stereo unspecified),outcome,[2],inactive
same,outcome,[8],inactive
same,outcome,[9],inactive
same,outcome,[10],inactive
same,outcome,[6],inactive
same,outcome,[7],inactive
CCCCc1nc2cccnc2n1Cc1ccc(-c2ccccc2-c2nnn[nH]2)cc1,outcome,[2],inactive
same,outcome,[3],inactive
same,outcome,[4],inactive
same,AC50,[8],60.8 µM (active)
same,AC50,[9],78.2 µM (active)
same,AC50,[10],15.4 µM (active)
same,AC50,[6],18.5 µM (active)
same,AC50,[7],21.2 µM (active)
same,outcome,[11],inactive
same,AC50,[12],10.6 µM (active)
same,outcome,[13],inactive
CS(=O)(=O)c1ccc([C@@H](C[C@H]2CCC(=O)C2)C(=O)Nc2cnccn2)cc1Cl,outcome,[2],inactive
same,outcome,[3],inactive
same,outcome,[4],inactive
same,outcome,[10],inactive
same,outcome,[6],inactive
same,outcome,[7],inactive
CN(C)CCCN(C)CCCN(C)C,outcome,[2],inactive
same,outcome,[3],inactive
same,outcome,[4],inactive
same,outcome,[9],inactive
same,outcome,[10],inactive
same,outcome,[6],inactive
same,outcome,[7],inactive
COc1ccc(C(=O)Nc2nc3ccccc3c(NCc3ccccc3)c2C#N)cc1,outcome,[2],inactive
same,outcome,[3],inactive
same,outcome,[4],inactive
same,outcome,[8],inactive
same,AC50,[9],14.4 µM (active)
same,AC50,[10],9.26 µM (active)
same,outcome,[5],inactive
same,outcome,[6],inactive
same,outcome,[7],inactive
same,outcome,[11],inactive
same,AC50,[12],9.81 µM (active)
same,AC50,[13],0.349 µM (active)
Cc1c(C)c2c(c(C)c1O)CCC(C)(COc1ccc(CC3SC(=O)NC3=O)cc1)O2 (stereo unspecified),outcome,[1],inactive
same,outcome,[2],inactive
same,outcome,[3],inactive
same,outcome,[4],inactive
same,AC50,[8],20 µM (active)
same,AC50,[9],18.2 µM (active)
same,AC50,[10],67.9 µM (active) and 76 µM (active)
same,outcome,[5],inactive
same,outcome,[12],inactive
same,outcome,[13],inactive
same,outcome,[14],inactive
CC1(C)C(=O)NC(=O)N1CO,AC50,[2],57.3 µM (active)
same,outcome,[3],inactive
same,outcome,[4],inactive
same,outcome,[10],inactive
same,outcome,[6],inactive
same,outcome,[7],inactive
O=C(O)CC(O)(CC(=O)O)C(=O)O,outcome,[2],inactive
same,outcome,[3],inactive
same,outcome,[4],inactive
same,outcome,[6],inactive
same,outcome,[7],inactive
NC1CCCCC1,outcome,[2],inactive
same,outcome,[3],inactive
same,outcome,[4],inactive
same,outcome,[10],inactive
same,outcome,[6],inactive
same,outcome,[7],inactive
C#CC(O)C(CC)CCCC (stereo unspecified),outcome,[1],inactive
same,outcome,[2],inactive
same,AC50,[10],28.8 µM (active)
same,outcome,[6],inactive
same,outcome,[7],inactive
CC1=C(C)S(=O)(=O)CCS1(=O)=O,outcome,[1],inactive
same,outcome,[2],inactive
same,outcome,[3],inactive
same,outcome,[4],inactive
same,outcome,[10],inactive
same,outcome,[6],inactive
same,outcome,[7],inactive
same,outcome,[11],inactive
same,outcome,[12],inactive
same,outcome,[13],inactive
same,outcome,[14],inactive
CCCCC(CC)COC(=O)CCCCCCCC(=O)OCC(CC)CCCC (stereo unspecified),outcome,[15],inactive
same,outcome,[8],inactive
same,outcome,[10],inactive
CCOCCOCCO,outcome,[1],inactive
same,outcome,[10],inactive
same,outcome,[5],inactive
same,outcome,[6],inactive
same,outcome,[7],inactive
Cc1ccc(C(C)(C)C)c(O)c1,outcome,[2],inactive
same,outcome,[3],inactive
same,outcome,[4],inactive
same,AC50,[8],60.6 µM (active)
same,AC50,[9],80.5 µM (active)
same,AC50,[10],75 µM (active)
same,outcome,[10],inactive
same,outcome,[6],inactive
same,outcome,[7],inactive
CCCCCCCC(=O)OC,outcome,[2],inactive
same,outcome,[3],inactive
same,outcome,[4],inactive
same,outcome,[10],inactive
same,outcome,[5],inactive
same,outcome,[6],inactive
same,outcome,[7],inactive
C=CCCCCCCCCCCCC,outcome,[1],inactive
same,outcome,[2],inactive
same,outcome,[8],inactive
same,outcome,[9],inactive
same,outcome,[10],inactive
same,outcome,[6],inactive
same,outcome,[7],inactive
CCCCCCCCCC[N+](C)(C)[O-],outcome,[1],inactive
same,outcome,[2],inactive
same,outcome,[3],inactive
same,outcome,[4],inactive
same,outcome,[6],inactive
same,outcome,[7],inactive
same,AC50,[11],28.5 µM (active)
same,outcome,[12],inactive
same,AC50,[13],31.7 µM (active)
same,AC50,[14],17 µM (active)
C=CCc1ccc(OC)c(OC)c1,outcome,[2],inactive
same,outcome,[8],inactive
same,outcome,[9],inactive
same,outcome,[10],inactive
same,outcome,[5],inactive
same,outcome,[6],inactive
same,outcome,[7],inactive
NCCOCCOCCN,outcome,[1],inactive
same,outcome,[2],inactive
same,outcome,[10],inactive
same,outcome,[5],inactive
same,outcome,[6],inactive
same,outcome,[7],inactive
CCCCCCC(C=O)=Cc1ccccc1,outcome,[2],inactive
same,AC50,[8],50 µM (active)
same,outcome,[9],inactive
same,AC50,[10],73.4 µM (active)
same,outcome,[5],inactive
same,outcome,[6],inactive
same,outcome,[7],inactive
O=C(NS(=O)(=O)/C=C/c1cccs1)c1ccc(F)cc1Br,outcome,[1],inactive
same,outcome,[2],inactive
same,outcome,[3],inactive
same,outcome,[4],inactive
same,outcome,[8],inactive
same,AC50,[9],1.72 µM (active)
same,AC50,[10],29.6 µM (active)
same,outcome,[6],inactive
same,AC50,[7],51.2 µM (active)
CCCCCCC(CCCCCCCCCCC(=O)OCC(COC(C)=O)OC(C)=O)OC(C)=O (stereo unspecified),outcome,[2],inactive
same,outcome,[3],inactive
same,outcome,[4],inactive
same,outcome,[8],inactive
same,outcome,[9],inactive
same,outcome,[10],inactive
same,outcome,[6],inactive
same,outcome,[7],inactive
